Consider 40 molecules from PubChem BioAssay (NCATS).

Activity calls are given as the source filed them. Calls follow the shape of the dose curve; as a rule, active = well fitted cell-killing curve with a large enough effect; inconclusive = small, poorly fitted or top-dose-only effect; inactive = flat fitted curve, though single readings scatter.

This test in a line: Cell Viability - LYMP1-003 - Assay at 24 hr (AID 963). Conditions: LYMP1-003 lymphoblastoid cell viability; series mostly up to 92.2 µM. The source says:
NIH Chemical Genomics Center [NCGC]
NIH Molecular Libraries Screening Centers Network [MLSCN]
National Institutes of Environmental Health Sciences [NIEHS]
National Toxicology Program [NTP]
We have developed a 1536-well cell-based assay for quantitative high throughput screening (qHTS) against a number of cell lines to determine in vitro cytotoxicity of small molecules. This particular assay uses a human lymphoblastoid cell line (LYMP1-003) purchased from Coriell Institute for Medical Research.
NCGC Assay Protocol Summary:
The CellTiter-Glo luminescent cell viability assay (Promega) is a homogeneous method to measure the number of viable cells in culture. The end point readout of this assay is based on quantitation of intracellular ATP, an indicator of metabolic activity, using the luciferase reaction. Luciferase catalyzes the oxidation of beetle Luciferin to oxyluciferin and light in the presence of ATP. The luminescent signal is proportional to amount of ATP present.
Using the CellTiter-Glo luminescent cell viability assay, the amount of cellular ATP was measured in the lymphoblastoid cell line with complete culture medium following compound treatment for 24 hours. The assay was performed in opaque white Kalypsys 1536-well plates. In the screen, tetraoctylammonium bromide was used as positive control. Library compounds were measured for their ability to cause acute toxicity in the cell line, as reflected by a decrease in intracellular ATP levels, in a concentration-dependent manner. […] AC50 values were determined from concentration-response data modeled with the standard Hill equation.
qHTS protocol for CellTiter Glo lymphoblastoid cellular assay
[Step] [Parameter] [Value] [Description]
1. Reagent; 5 uL; 2500 lymphoblastoid cells/well
2. Time; 5 hr; 37 C incubation
4. Controls; 23 nL; Tetraoctylammonium bromide 6.4pM to 92 uM
5. Time; 24 hr; 37 C incubation
6. Reagent; 5 uL; CellTiter Glo reagent
7. Time; 30 min; Room Temperature
8. Detection; Luminescence; Viewlux plate reader
Keywords: cell viability, cytotoxicity, lymphoblastoid cell line, luminescence, NTPHTS, NTPHTS_NCGC, NIEHS, DSSTox, MLSMR, MLSCN, NIH Roadmap, qHTS, NCGC
On to `C=CCBr`, for which the molecule was classed as inactive.
The same measure for `C=C(Cl)CCl`: “inactive”.
Consider `C=CCCC#N`, for which the outcome was inactive.
As for `ClC=CCl`, the outcome was inactive.
`O=NN1CCCCC1`: the molecule was classed as inactive.
The same measure for `CC12CC1(C)C(=O)N(c1cc(Cl)cc(Cl)c1)C2=O` (stereo not given): “inactive”.
As to `CCCBr`, the result was inactive.
Regarding `C=CC(=O)OCCO`, the molecule was classed as inactive.
Take `Oc1ccc(Cl)c(Cl)c1`: the result was inactive.
Consider `O=[N+]([O-])CCO`, for which the result was inactive.
With `Nc1cc(Cl)cc(Cl)c1`, the outcome was inactive.
On to `Cc1ccccc1[N+](=O)[O-]`, for which the molecule was classed as inactive.
As to `Clc1ccc(C(Cl)(Cl)Cl)cc1Cl`, the result was inactive.
Turning to `Nc1ccccc1-c1ccccc1`, the outcome was inactive.
Regarding `CCC/C=N/O`, the molecule was classed as inactive.
On to `CCCCCCCCCCCCCl`, for which the outcome was inactive.
Regarding `C=CC#N`, the outcome was inactive.
Consider `Nc1ccc(Cc2ccc(N)c(Cl)c2)cc1Cl`, for which the result was inactive.
With `NC1CCC(CC2CCC(N)CC2)CC1` (stereo not given), the molecule was called inactive.
With `CCOP(=S)(OCC)SCCSCC`, the call was inactive.
`Brc1cccc(-c2ccccc2)c1`: the outcome was inactive.
Take `O=C(Cl)OCc1ccccc1`: the molecule was called inactive.
The same measure for `N#C/C=C/C#N`: “inactive”.
Turning to `Clc1ccc(C(c2ccccc2Cl)C(Cl)(Cl)Cl)cc1` (stereo not given), the call was inactive.
As for `C=COC(C)=O`, the molecule was classed as inactive.
In the case of `S=c1[nH]c2ccccc2[nH]1`, the outcome was inactive.
As to `ClCC(Br)CBr` (stereo not given), the outcome was inactive.
As to `Oc1cc(Cl)cc(Cl)c1`, the result was inactive.
`CC(C)(C)C(O)(CCc1ccc(Cl)cc1)Cn1cncn1` (stereo not given): the molecule was called inactive.
Consider `CCC#N`, for which the molecule was classed as inactive.
In the case of `CC(C)[C@]12CC(=O)[C@H](C)[C@H]1C2`, the result was inactive.
To `Nc1cccc(Cl)c1` belongs “inactive”.
For the molecule `BrC(Br)Br`, the outcome was inactive.
Turning to `ClC(Cl)c1ccccc1`, the outcome was inactive.
`O=[N+]([O-])c1ccccc1O`: the result was inactive.
As to `O=[N+]([O-])c1cc(Cl)c(Cl)cc1Cl`, the molecule was called inactive.
As to `C=CCO`, the result was inactive.
With `CCCCOCC1CO1` (stereo not given), the call was inactive.
As for `Clc1cc(Cl)c(Cl)c(Cl)c1`, the molecule was classed as inactive.
For `CNC(=O)O/N=C/C(C)(C)S(C)=O` (stereo not given), the call was inactive.
